The campaign covered roughly 38,000 compounds. About 1,200 (3.2%) showed an effect of 50% or more. The median lay at about -58%. The sample as a whole holds a higher share of strong results than the screen did.
The compounds below were run on Plasmodium falciparum (assay: Calibr Malaria Delayed Death Assay SOP). Conditions: concentration 4.99e-06 (unit not given; other assays of the set use mol/L).
Type: functional, organism-based
Design: scale not given: in the data most compounds retested in dose-response had high values

Row | SMILES | Percent Effect [%]
1 | O=C1CCCCCN1CCC(=O)N1CCCC(c2ccn[nH]2)C1 (stereo not drawn) | -59.24
2 | O=C(O)C(F)(F)F.O=C(c1cnccn1)N1CCCC2(CCN(Cc3ccsc3)C2)C1 (stereo not drawn) | -36.03
3 | CNc1cncc(C2CCCN2Cc2ccnc(N3CCCC3)n2)n1 (stereo not drawn) | -40.21
4 | CNS(=O)(=O)c1cccc(C(C)NCc2ccc(F)cc2F)c1 (stereo not drawn) | -6.511
5 | CC(C)(C)c1n[nH]c(C2CN(C(=O)Cn3ccccc3=O)CCO2)n1 (stereo not drawn) | -54.87
6 | CC1CN(C(=O)NCCNc2cnccn2)CCO1 (stereo not drawn) | -97.79
7 | O=C1CCCN1CCC1CCN(C2CCC3(CCNCC3)CC2)CC1 | -113.8
8 | COc1ccc(CN2CCOC[C@H](Oc3cccnc3)C2)cc1 | -114.4
9 | FC1(F)CCN(Cc2cccnc2)CC12CCN(c1cnccn1)C2.O=C(O)C(F)(F)F.O=C(O)C(F)(F)F.O=C(O)C(F)(F)F (stereo not drawn) | -45.54
10 | CCOCC1CN(C(=O)c2cccc(C)n2)Cc2cnn(C)c21 (stereo not drawn) | -41.72
11 | Cc1ncc(C(=O)N2CCCCC2c2nc3cc(F)ccc3[nH]2)c(O)n1 (stereo not drawn) | -22.18
12 | CN1CCCN(c2nc(C3CCCC3)nc3c2cnn3C)CC1 | -58.12
13 | Cc1nc(NC2CCN(C(=O)C3CC3)CC2)c2cnn(C)c2n1 | -160.6
14 | Fc1ccccc1C1NCCc2cc3c(cc21)OCCO3 (stereo not drawn) | -25.34
15 | N#Cc1csc(CNCCOc2ccccc2)c1 | -47.61
16 | O=C(c1cc(-c2ccn(CC3CC3)n2)n2ccccc12)N1CCCO1 | -90.15
17 | CCOCCN1CCN(CC(O)c2cc(Cl)ccc2Cl)CC1 (stereo not drawn) | 77.57
18 | CC(=O)N1CCCn2nc(CNS(=O)(=O)N(C)C(C)C)cc2C1 | -134.1
19 | CC(C)n1c2ccccc2c2c1cc(C(=O)NC1CC1)n2C(=O)N(C)C | -14.52
20 | CC(C)c1cc(Br)ccc1NC(=O)NC(C)(CO)CO | -72.51
21 | CN(C)[C@@H]1CO[C@H](CNC(=O)Nc2ccccc2)[C@H]1O | -62.35
22 | Cc1ccc(C(=O)N2CCC3(CCC(=O)N(CC(C)O)C3)CC2)c(O)c1 (stereo not drawn) | -27.05
23 | Cc1ccc2c(c1)C1(CC2)CCN(CC(=O)O)CC1.O=C(O)C(F)(F)F | -81.36
24 | Cc1nccn1CCC1CCCCN1C(=O)c1ccc2[nH]nnc2c1 (stereo not drawn) | -19.01
25 | Cc1ccc(OCC(=O)NC2CCN(S(C)(=O)=O)CC2)cc1 | -121.3
26 | Cc1cc(C(=O)Nc2cnn(CC(F)(F)F)c2)nc(N2CCOCC2)n1 | -108.9

Row | SMILES | Percent Effect [%]
27 | O=C(NCCN1CCOC1=O)c1cnc(-c2cccnc2)nc1 | -89.05
28 | CC(Nc1nc(-c2ccccc2)nc2c1CCNCC2)c1cccnc1 (stereo not drawn) | 90.56
29 | Cc1cc(N2CCCN(c3ccnc(C)c3)CC2)ccn1 | -92.15
30 | CN(C)S(=O)(=O)N1CC[C@]2(O)CCN(Cc3cc(F)cc(F)c3)C[C@@H]2C1 | -90.9
31 | CCCn1ncc(CN2C[C@@H]3CCCN3C[C@@H]2Cc2ccccc2)c1C | 62.1
32 | CC[C@H](C)[C@H](NC(=O)c1cccc(-n2cnnn2)c1)C(=O)OC | -118.3
33 | CCC1(CNC(=O)NC(c2nnc3n2CCC3)C(C)C)CCC1 (stereo not drawn) | -142
34 | COc1ccc(C2CCCCCN2Cc2cn(C)nc2C)cc1 (stereo not drawn) | -0.1987
35 | Brc1ccc(CN2CCC(NCc3ncc[nH]3)CC2)cc1 | 82.48
36 | CCn1cc(C(=O)NCc2cccnc2N(C)Cc2ccccc2)cn1 | -74.6
37 | CCS(=O)(=O)N1CCc2ccc(NC(=O)NC(C)(C)C)cc21 | -106.6
38 | O=C(NCC1(O)CCC1)c1cccc(-n2cccn2)c1 | -36.51
39 | CCN1CCN(C2CCN(Cc3nnc(C4CC4)o3)CC2)C1=O | -106.8
40 | Cc1ccc(C)c(S(=O)(=O)N2CCN(C)C3(CCC(=O)N(C)CC3)C2)c1 (stereo not drawn) | -116.8
41 | O=C(N[C@@H]1CN(Cc2cccc(F)c2)C[C@H]1O)c1cscn1 | -187.1
42 | CCc1cnc(N)nc1NCCCn1cc(Cl)cn1 | 84.03
43 | Cc1ccc(NC(=O)N2CC[C@@H](O)C2)c(-c2nc(C3CC3)no2)c1 | -83.22
44 | CC(C)(C)n1cc(C2=CCN(CCc3ccccn3)CC2)cn1 | 43.76
45 | CN(C)CCN(Cc1ccc(Cl)cc1)C(=O)c1ccn(C)c(=O)c1 | -75.96
46 | CC1c2cccn2CCN1C(=O)CCc1nc(-c2ccccc2)no1 (stereo not drawn) | -13.83
47 | CC1(C)CN(Cc2c[nH]c(CC3CCCC3)n2)CC[C@]1(C)O | -34.05
48 | O=C1CC(c2ccccc2F)c2c(n(C3CCCC3)[nH]c2=O)N1 (stereo not drawn) | -93.23
49 | O=C(CCO)N1CCC2(CCc3ccc(-c4ccoc4)cc32)CC1 | -85.78
50 | O=C(O)C(F)(F)F.O=C(c1ccnnc1)N1C[C@@H]2C[C@@H](c3nc(C4CC4)cs3)O[C@@H]2C1 | -41.35
51 | CCn1ncc(-c2cc(C(F)(F)F)nc(N3CCC(N)CC3)n2)c1C | 64.36
52 | Cc1nc2c(c(NCc3nc4ccccc4s3)n1)CCNCC2 | 71.13

Row | SMILES | Percent Effect [%]
53 | O=C(O)C(F)(F)F.O=C(O)C(F)(F)F.O=C(O)C(F)(F)F.O=C(c1ccncc1)N1CCN(Cc2cccnc2)c2ncccc2C1 | -102.4
54 | CCOC[C@]12COC[C@H]1CN(Cc1cccc(OC)c1)C2.O=C(O)C(F)(F)F | -1.674
55 | Cc1cc(NC(=O)NC2CCN(C(C)C)CC2)c2ncccc2c1 | 79.09
56 | CN(C)CC1CSCCCN1C(=O)c1ccc(C(C)(C)C)cc1 (stereo not drawn) | 0.9343
57 | O=C(Cn1ccc2ccc(Br)cc21)NC[C@@H]1CCCN2CCCC[C@H]12 | 78.77
58 | Cc1noc(C)c1CN1CCO[C@H]2CN(Cc3cnn(C)c3)C[C@H]21.O=C(O)C(F)(F)F.O=C(O)C(F)(F)F | 11.54
59 | CC(C)c1cc(NC(=O)c2ccc([S+]([O-])C(C)C)cc2)[nH]n1 (stereo not drawn) | -180.3
60 | COc1cccc(CNCc2ccccc2Cl)c1O | 76.29
61 | O=C(NC1CC1)c1cc2c(s1)CCN2C(=O)C1CC1 | -64.25
62 | COc1ccc(CN2CC(O)CN(C(=O)OCC(C)C)CC2=O)cc1 (stereo not drawn) | -72.03
63 | OC1(CN2CCCCC2)CCN(Cc2c[nH]c(CC3CCCC3)n2)C1 (stereo not drawn) | 52.98
64 | Cc1c[nH]c(CN(C)C(=O)C(C)(C)NC(=O)c2cccs2)n1 | -87.6
65 | Cc1cccc(SC2CCN(C(=O)CCNS(C)(=O)=O)CC2)c1 | -80.26
66 | CCC(=O)N1CCC2(CCN(Cc3cccc(F)c3)CC2)CC1.O=C(O)C(F)(F)F | -165.1
67 | Cc1nc(C)n(CC2CCCN2CCCc2nc3ccccc3o2)n1 (stereo not drawn) | -41.56
68 | COc1cccc(S(=O)(=O)NC(=O)CC2CCCO2)c1 (stereo not drawn) | -80.63
69 | Cc1cc(N2CCCN(CCc3ccccc3)CC2)ccn1 | 86.4
70 | CNCC[C@H]1CC(C)(C)Oc2ccc(OCC3CC3)cc21 | 74.97
71 | CN(Cc1ccccc1)C(=O)CCNS(=O)(=O)c1cccnc1 | -47.09
72 | Nc1nc2c(c(N3CCC(CCn4cccn4)CC3)n1)CCNCC2 | 0.6794
73 | C=Cc1cccc(CN2C[C@@H](CN(C)CC)[C@@H](CO)C2)c1 | 87.24
74 | COc1cc(CN2CC(=O)N(c3ccc(C)cc3)CC2C)cc(OC)c1 (stereo not drawn) | 43.44
75 | Cc1ccccc1-c1cc(NC(=O)CC(C)C)n(CCO)n1 | -65.33
76 | COc1cccc(CN2CCCC2c2cccc(F)c2)c1OC (stereo not drawn) | 53.66
77 | COc1cc(Cl)c(NCc2c(C)noc2C)cc1OC | -68.38
78 | CCc1cc(CN(C)C(=O)c2cnc3c(c2)nc(N)n3CC)on1 | -104.3

Row | SMILES | Percent Effect [%]
79 | CCc1ncc2c(n1)CN(c1nccc(C3CCCC3)n1)C2 | -48.7
80 | Cc1cnc(C(=O)N2CCOCC2C)cn1 (stereo not drawn) | -104.7
81 | CC1CCN(CCNC(=O)c2sccc2C2CC2)CC1 | -42.92
82 | COc1coc(C(=O)Nc2nc(-c3ccncc3)cs2)cc1=O | -115.6
83 | CCN1CCC2(C=C(C(=O)N(C)C)c3ccccc32)CC1.O=C(O)C(F)(F)F | -5.162
84 | O=C(O)C(F)(F)F.c1ccc(NC[C@@H]2CCC[C@@H]3CN(Cc4nccs4)C[C@@H]32)nc1 | 55.03
85 | Cc1noc(C(C)C)c1C(=O)NCCCOC(C)C | -142.4
86 | COCC(=O)NC1CC2(CCN(CCF)CC2)Oc2ccccc21.O=C(O)C(F)(F)F (stereo not drawn) | -129.2
87 | CN(c1ncccc1CNCc1ncc[nH]1)C1CCCCC1 | 37.42
88 | CCOc1ccc(CN(CCC#N)CCN2CCOCC2)cc1OC | -106.9
89 | CC(C)C(=O)NCC(=O)N(C)C1CCCN(C2Cc3ccccc3C2)C1 (stereo not drawn) | -100.1
90 | CN(C)C(=O)COCC1CN(C2CCC2)Cc2ncn(C)c21.O=C(O)C(F)(F)F.O=C(O)C(F)(F)F (stereo not drawn) | -81.18
91 | Cn1cnc(S(=O)(=O)N2C[C@@H]3CC[C@H](C2)N(Cc2ccccn2)C3)c1 | -132.7
92 | COc1ccc(CN2CCC3(CC2)CN(c2ccccn2)CCO3)cc1.O=C(O)C(F)(F)F.O=C(O)C(F)(F)F | 60.62
93 | Cc1ccccc1CCC1CCCN(Cc2nnc(-c3ccco3)o2)C1 (stereo not drawn) | -11.7
94 | Cc1ccc(C2(CN(C)Cc3sccc3C)CCNCC2)nc1 | 76.73
95 | CCn1cc(NS(=O)(=O)c2ccc(Br)s2)c(C(=O)NCC(C)C)n1 | -19.45
96 | O=C(N[C@@H]1CCCNC1)C1(Oc2ccc(Cl)cc2)CCNCC1 | -19.49
97 | CC(C)N1[C@H](Cn2cccn2)C[C@@H]2CN(Cc3ccoc3)CC[C@@H]21.O=C(O)C(F)(F)F.O=C(O)C(F)(F)F.O=C(O)C(F)(F)F | 39.12
98 | O=C1NC(c2ccccc2)=N[C@@]12CC[C@@H]1CN(Cc3ccoc3)C[C@@H]12 | 57.5
99 | O=c1cc(Cn2ccnc2)nc2n1CCCN(Cc1ccncc1)C2 | -42.89
100 | CCC[C@H]1CN(Cc2cscn2)C[C@@H]1NC(=O)C1(COC)CCC1 | -24.11
101 | CC(O)CNc1nc(-c2cccnc2)nc2c1CCC2 (stereo not drawn) | -47.48
102 | Fc1cccc(N2CCCC3(C2)CN(c2ncccn2)CCO3)c1.O=C(O)C(F)(F)F.O=C(O)C(F)(F)F (stereo not drawn) | 69.94
103 | COc1ccc(C(=O)c2cnc(C(C)C)n2C)cc1 | -137.4
